# Measured values: the supplement of paper PMC9844399
# Structures can show the parent of a compound that is named as a salt.
# Tested on: HeLa
# Assay: nuclear count per well, robust Z-score vs DMSO; higher = more cells (less toxicity)
# Conditions: 10 µM; 6 h
# 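Note: Hoechst-stained nuclei counted by automated confocal imaging of four fields per well in 384-well plates, with the robust Z-score based on the per-plate DMSO median and robust SD.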
row,SMILES,nuclear count per well
1,CC1(C)C(C=C(Cl)Cl)C1C(=O)OC(C#N)c1cccc(Oc2ccccc2)c1 (stereo not drawn) [Cypermethrin],0.381
2,CC1=C2C[C@H]3[C@@H](CC=C4C[C@@H](O)CC[C@@]43C)[C@@H]2CC[C@]12O[C@@H]1C[C@H](C)CN[C@H]1[C@H]2C [Cyclopamine],1.04
3,CCCCC/C=C\C/C=C\C/C=C\C/C=C\CCCC(N)=O [Arachidonamide],-0.235
4,CCCCC/C=C\C[C@@H](/C=C/C=C\C/C=C\CCCC(=O)O)OO,0.706
5,COc1ccc(Cc2nccc3cc(OC)c(OC)cc23)cc1OC,0.871
6,CC[C@@H](C(N)=O)N1CCCC1=O [Levetiracetam],-0.202
7,COC1=CC(=O)O[C@@H](/C=C/c2ccc3c(c2)OCO3)C1 [Methylsticin],-0.809
8,COC[C@@H](NC(C)=O)C(=O)NCc1ccccc1 [Lacosamide],-0.46
9,CCCCC/C=C\C=C\[C@H](CCCCCCCC(=O)O)OO,0.0656
10,CO/C1=C\C(C)=C\[C@H](C)[C@H](O)[C@H](C)C/C(C)=C\C=C[C@@H](OC)[C@H]([C@H](C)[C@H](O)[C@@H](C)[C@]2(O)C[C@H](O)[C@@H](C)[C@H](C(C)C)O2)OC1=O [Bafilomycin A1 from Streptomyces griseus],-0.347
11,O=C1CSC(c2ccccc2Cl)c2cc(Cl)ccc2N1 (stereo not drawn),0.0531
12,"Cc1c(C(=O)c2cccc3ccccc23)c2cccc3c2n1[C@H](CN1CCOCC1)CO3 [WIN 55,212-2 mesylate]",0.0402
13,COc1[nH]c(=O)c(C(=O)[C@@H](C)C[C@H](C)[C@@H](Cl)CCl)c(O)c1OC [Atpenin A5],0.141
